Inconclusive results are not listed. Active and inactive are the calls of the source. The calls were made as follows: active = hit-call score of the fitted dose curve at least 0.9, where 1 is the maximum; inconclusive = response in the unintended direction; inactive = score below 0.9.

The experiment deals with Androgen receptor (Homo sapiens) (UniProt P10275). The experiment in a line: ATG_AR_TRANS: Attagene TRANS-FACTORIAL HepG2 Assay for human Androgen Receptor (AR) (AID 2282973). The note with it: HepG2 Attagene TRANS-FACTORIAL AR reporter transcription. The gist of the method: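 Chimeric nuclear receptor–Gal4 activity was assessed in human HepG2 hepatocytes after 24 h chemical dosing. Induced reporter mRNA was detected via labelled RT-PCR fragments on capillary electrophoresis, and gain of signal was analysed against DMSO.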
Chain of Androgen receptor (Homo sapiens) (P10275 whole entry, looked up, the tested form may be a part): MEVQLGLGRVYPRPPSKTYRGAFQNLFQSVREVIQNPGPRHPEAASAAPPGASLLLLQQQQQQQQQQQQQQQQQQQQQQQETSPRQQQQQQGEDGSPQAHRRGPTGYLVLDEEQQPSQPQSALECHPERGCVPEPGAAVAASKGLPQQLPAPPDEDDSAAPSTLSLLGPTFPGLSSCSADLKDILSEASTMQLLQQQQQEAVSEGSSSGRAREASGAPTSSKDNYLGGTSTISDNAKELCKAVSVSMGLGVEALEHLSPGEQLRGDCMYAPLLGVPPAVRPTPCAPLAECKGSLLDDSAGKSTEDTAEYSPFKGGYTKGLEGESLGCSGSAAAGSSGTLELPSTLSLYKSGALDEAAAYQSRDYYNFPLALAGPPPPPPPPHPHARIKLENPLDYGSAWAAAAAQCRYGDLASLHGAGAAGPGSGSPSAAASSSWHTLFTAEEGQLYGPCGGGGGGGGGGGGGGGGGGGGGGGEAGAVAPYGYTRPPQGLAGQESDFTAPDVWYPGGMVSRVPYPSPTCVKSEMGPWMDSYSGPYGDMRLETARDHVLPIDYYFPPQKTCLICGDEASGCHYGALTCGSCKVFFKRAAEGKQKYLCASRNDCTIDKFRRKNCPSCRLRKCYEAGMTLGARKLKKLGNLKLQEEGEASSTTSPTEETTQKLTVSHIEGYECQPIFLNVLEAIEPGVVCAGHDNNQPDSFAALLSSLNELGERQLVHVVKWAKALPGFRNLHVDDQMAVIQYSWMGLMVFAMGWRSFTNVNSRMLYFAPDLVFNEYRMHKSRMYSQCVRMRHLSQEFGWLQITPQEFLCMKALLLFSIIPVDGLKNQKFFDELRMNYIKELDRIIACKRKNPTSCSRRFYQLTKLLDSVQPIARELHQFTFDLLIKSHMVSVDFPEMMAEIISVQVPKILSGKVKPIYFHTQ
Turning to `O=C1CC2CC1C1CCCC21` (stereo not given), the compound was called inactive. In the case of `C=CCOCC(CO)(CO)CO`, the call was inactive. In the case of `Cc1cc(C(=C2C=CC(=Nc3ccc(S(=O)(=O)O)cc3)C=C2)c2ccc(Nc3ccc(S(=O)(=O)O)cc3)cc2)cc(S(=O)(=O)O)c1N` it was “inactive”; in that of `Cc1cccc(C)n1`, “inactive”; in that of `CC(C)(CO)COC(=O)C(C)(C)CO`, “inactive”. `COc1cc(/C=C/C(=O)CC(=O)/C=C/c2ccc(O)c(OC)c2)ccc1O`: the result was inactive. Turning to `CC(=O)C=O`, the result was inactive.

`COC(=O)c1ccc([N+](=O)[O-])cc1`: the compound was called inactive. Under `CCOC=C(C(=O)OCC)C(=O)OCC` stands “inactive”; under `O=C1Cc2ccccc2N1c1c(Cl)cccc1Cl`, “inactive”. With `O=S(=O)(O)C(F)(F)C(F)(F)C(F)(F)C(F)(F)C(F)(F)C(F)(F)C(F)(F)C(F)(F)C(F)(F)C(F)(F)F`, the compound was classed as inactive. `FC1(F)C=CC(F)(F)C1(F)F`: the outcome was inactive.

For `CN1CCN(C)CC1`, the result was inactive. In the case of `CCCOCCOCCOCCO` it was “inactive”; in that of `O=C(O)c1cc(Cl)cc([N+](=O)[O-])c1Cl`, “inactive”.

These data come from PubChem BioAssay (EPA / NIEHS).
